LASV entry inh = blocks Lassa virus binding to or entry into cells; hit rate 1.2% among 300,000; Potency, µM (series often up to 37.9 µM), inactives show at the top dose activity change, negative = inhibition, usual class: inhibitors; Lassa virus pseudotype entry inhibition, cell reporter; AID 540256; calls by dose curve; tested in HEK293 cells; further: potency means the concentration at half of the fitted maximal effect; on the % scale 0 is the no-effect control and ±100 the full control effect; nearly all actives have a fitted effect of over 50% in size
HCV inhibitor = blocks hepatitis C virus | hit rate 3.4% among 340,000 | Potency, µM (titrated, usually from 41.8 µM), for inactives: at the highest dose activity change, negative = inhibition, actives largely listed as inhibitors | Huh7.5.1 HCVcc-Cre infection, luciferase reporter, 44 h; further: potency means the concentration at half of the fitted maximal effect; on the % scale 0 is the no-effect control and ±100 the full control effect
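Luciferase read-out (15 sec integration) after a 15 min room-temperature substrate step quantifies HCVcc-Cre infection. Cells, 1,000 per well, had compound added 4 h post-plating, then virus at ~0.5 moi, and were cultured 44 h.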
MARV entry inh = blocks Marburg virus binding to or entry into cells; Marburg virus pseudotyped entry inhibition, cell reporter; Potency, µM (titrated, usually from 37.8 µM), for the others: top-dose activity change, negative = inhibition, usual class: inhibitors; hit rate 1.8% among 300,000; calls by dose curve; tested in HEK293 cells; further: potency means the concentration at half of the fitted maximal effect; on the % scale 0 is the no-effect control and ±100 the full control effect
Giardia FBPA inh = blocks Giardia fructose-bisphosphate aldolase activity; purified Giardia FBPA; hit rate 0.71% among 290,000; Potency, µM (series often up to 59.6 µM), for inactives: top-dose activity, negative = inhibition, actives largely listed as inhibitors; A8B2U2; further: potency means the concentration at half of the fitted maximal effect; on the % scale 0 is the no-effect control and ±100 the full control effect; nearly all actives have a fitted effect of over 55% in size
Target sequence (A8B2U2 whole entry, looked up): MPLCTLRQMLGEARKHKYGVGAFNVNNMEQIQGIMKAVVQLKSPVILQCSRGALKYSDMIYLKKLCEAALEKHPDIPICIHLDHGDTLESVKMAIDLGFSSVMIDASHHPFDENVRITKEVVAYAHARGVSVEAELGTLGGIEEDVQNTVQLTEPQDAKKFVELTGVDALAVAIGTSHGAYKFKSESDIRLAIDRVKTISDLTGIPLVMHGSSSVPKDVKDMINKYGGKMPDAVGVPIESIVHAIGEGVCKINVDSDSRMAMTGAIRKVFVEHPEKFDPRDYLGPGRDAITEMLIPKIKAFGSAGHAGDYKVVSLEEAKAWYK
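Giardia FBPA (40 nM reagent) was preincubated 10 min at RT with compound (up to 57.5 uM final), then substrate plus GAPDH/TPI/NAD/arsenate coupling system with diaphorase/resazurin was added; resorufin fluorescence (525/598 nm) was read after 20 min.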
HCMV antiviral = inhibitors of human cytomegalovirus; HFF cells, HCMV-luciferase reporter, 72 h; hits give low values; hit rate 4.5% among 410,000; activity change, negative = inhibition, % at 57.5 µM; AID 1259415; in the data active means activity change below about -60%; inconclusive means no clear call, values can overlap the other calls; inactive means above about -39%; further: on the % scale 0 is the no-effect control and ±100 the full control effect
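Luciferase read-out from HCMV-luciferase-infected HFFs (MOI 1 PFU/cell) 72 h post infection at 37C; compounds added after 16 h cell attachment; activity normalized between buffer-only basal and Salinomycin (10uM) inhibitor controls.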
FMDV inh = antivirals against foot and mouth disease virus; FMDV antiviral cell-based qHTS; Potency, µM (doses to about 57.9 µM), without a hit: at the top dose activity change, negative = inhibition, actives largely listed as inhibitors; hit rate 1.2% among 410,000; AID 1159524; calls by dose curve; tested in HEK293T cells; further: read-out not given here; potency means the concentration at half of the fitted maximal effect; on the % scale 0 is the no-effect control and ±100 the full control effect; nearly all actives have a fitted effect of over 45% in size
HCV confirm = HCV inhibition, cherry-pick confirmation. shares compounds with HCV inhibitor. HCVcc-Cre infectious virus cell assay, luciferase, inhibition. Potency, µM (highest dose often 41.8 µM), inactives show at the top dose activity, negative = inhibition, actives largely listed as inhibitors. hit rate 78% among 640; further: potency means the concentration at half of the fitted maximal effect; nearly all actives have a fitted effect of over 80% in size
HCV cytotox = host cell cytotoxicity counter-screen for HCV inhibitors. shares compounds with HCV inhibitor. HCV host cell line cytotoxicity counterscreen. Potency, µM (titrated, usually from 41.8 µM), inactives show at the highest dose activity change, negative = cytotoxicity, hits mostly inhibitors. hit rate 22% among 640. AID 720576;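 further: potency means the concentration at half of the fitted maximal effect; 44 h compound exposure; on the % scale 0 is the no-effect control and ±100 the full control effect; nearly all actives have a fitted effect of over 55% in size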
Starred values were filed as active, the others as inactive; [ ] = dose if it differs, or a comment. Rows were chosen to be rich in hits. Some 8.3% of all compounds tested hit in one or more screens of this group. Unless noted, the call rests on the fitted dose curve; in most records, active means well fitted curve in the direction sought with a large enough effect; inconclusive means small, poorly fitted or top-dose-only effect, or another doubt; inactive means no such curve, though single readings can be large; an effect the other way counts as inactive or inconclusive.

What do the screens show for `Cc1ccc(-c2c(C(=O)Nc3ccc(F)c(F)c3)oc(=O)c3ccccc23)cc1`?
LASV entry inh: inconclusive; MARV entry inh: 1.4%[46.1 µM]; HCMV antiviral: 4.0; FMDV inh: -11.9%

What do the screens show for `O=C(c1ccc(-c2ccccc2)c(F)c1)C1CCCN(CCCn2cccn2)C1` (centres undefined)?
HCV inhibitor: inconclusive; Giardia FBPA inh: 5.7%; HCMV antiviral: -3.4; FMDV inh: -27.5%

What do the screens show for `Cc1cc2oc(C(=O)NCCc3ccc(S(N)(=O)=O)cc3)c(C)c2cc1C`?
LASV entry inh: -26.9%[46.1 µM]; HCV inhibitor: inconclusive; MARV entry inh: -6.3%[46.1 µM]; Giardia FBPA inh: 2.7%; HCMV antiviral: -20.5; FMDV inh: -20.1%; HCV confirm: inconclusive; HCV cytotox: 22.7%

What do the screens show for `CCN(CC)c1ccc(/C=N/NC(=O)c2ccoc2C)c(O)c1`?
HCV inhibitor: 2.82µM*; Giardia FBPA inh: 6.5%; HCMV antiviral: -100.0*; FMDV inh: -15.9%; HCV confirm: 7.05µM*; HCV cytotox: 7.91µM*

How did Cc1ccc(S(=O)Cc2ccc(C(=O)NC3CCCCCC3)o2)cc1 (centres undefined) do in these assays?
LASV entry inh: inconclusive; MARV entry inh: inconclusive; HCMV antiviral: 3.0; FMDV inh: -16.2%

What do the screens show for `Cc1ccc(C(=O)Nc2ccc3nc(N4CCCCC4)cc(C)c3c2)cc1F`?
LASV entry inh: 12.6%[46.1 µM]; HCMV antiviral: inconclusive; FMDV inh: -26.0%

Results for COc1ccccc1C1CN(CCNC(=O)c2cnsn2)Cc2ccccc2O1 (centres undefined) ?
FMDV inh: 9.3%

How did Oc1cccc(Nc2nccc3[nH]c(-c4cccc(OC(F)(F)F)c4)nc23)c1 do in these assays?
HCMV antiviral: -14.5

How did O=C(O)c1ccccc1C(=O)Nc1ccc(Nc2ccc([N+](=O)[O-])cc2[N+](=O)[O-])cc1 do in these assays?
HCV inhibitor: 4.3%; Giardia FBPA inh: 2.2%; HCMV antiviral: -19.8; FMDV inh: 1.5%

How did Cc1nc(-c2cnn(-c3ccccc3)c2)c2cc(C)oc2n1 do in these assays?
LASV entry inh: -1.8%; HCV inhibitor: 7.08µM*; MARV entry inh: inconclusive; Giardia FBPA inh: 1.1%; HCMV antiviral: -26.0; FMDV inh: -24.5%; HCV confirm: 15.8µM*; HCV cytotox: 46.3%

How did COc1cccc(CS(=O)(=O)c2nnnn2CC(C)C)c1 do in these assays?
Giardia FBPA inh: 3.5%

Results for CC(=O)NNC(=O)c1[nH]c2ccc(Cl)cc2c1-c1ccccc1 ?
HCV inhibitor: 8.8%; Giardia FBPA inh: -0.7%; HCMV antiviral: -3.5; FMDV inh: -1.1%

Results for NC[C@H](O)C1CCCCCCC1 ?
MARV entry inh: -36.0%

How did CCCCC/C=C\C/C=C\C/C=C\CCCCCCC(=O)NCCc1ccc(O)c(O)c1 do in these assays?
Giardia FBPA inh: 1.3%

Results for Cc1ccc(C)c2nc(SCC(=O)N3CCCc4ccccc43)c(C#N)cc12 ?
LASV entry inh: -19.1%; HCV inhibitor: 6.31µM*; MARV entry inh: -26.1%; Giardia FBPA inh: -9.8%; HCMV antiviral: 12.2; FMDV inh: 12.8%; HCV confirm: 7.05µM*; HCV cytotox: 14.6%

Results for C=C1C(=O)OC2C1CC/C(C)=C/CCC1(C)OC21 (centres undefined) ?
Giardia FBPA inh: 3.3%; FMDV inh: inconclusive

How did O=c1c(-c2ccc(O)cc2)coc2cc(O)cc(O)c12 do in these assays?
LASV entry inh: inconclusive; HCV inhibitor: 0.891µM*; MARV entry inh: inconclusive; Giardia FBPA inh: 3.9%; HCMV antiviral: 71.9; FMDV inh: 29.6%; HCV confirm: -7.1%; HCV cytotox: -3.7%

How did Cc1ccccc1OCC(O)CN1CCN(CCN2C(=O)c3cccc4cccc(c34)C2=O)CC1 (centres undefined) do in these assays?
LASV entry inh: inconclusive; HCV inhibitor: inconclusive; MARV entry inh: inconclusive; Giardia FBPA inh: -16.7%; HCMV antiviral: inconclusive; FMDV inh: inconclusive

Results for O=C(Cc1csc(Nc2nc(=S)[nH]c3ccccc23)n1)N1CCN(c2cccc(C(F)(F)F)c2)CC1 ?
HCV inhibitor: 5.62µM*; MARV entry inh: 22.5%[46.1 µM]; Giardia FBPA inh: 0.2%; HCMV antiviral: -14.2; FMDV inh: inconclusive; HCV confirm: 12.5µM*; HCV cytotox: 12.5µM*

What do the screens show for `COc1ccccc1NS(=O)(=O)c1cc(NC(=O)/C=C/c2cccs2)ccc1N1CCOCC1`?
LASV entry inh: -3.7%; HCV inhibitor: inconclusive; MARV entry inh: inconclusive; Giardia FBPA inh: -3.4%; HCMV antiviral: -13.3; FMDV inh: 54.8%; HCV confirm: 19.9µM*; HCV cytotox: 9.6%

How did COc1cc(CSc2nnnn2-c2ccc(C)cc2)cc(OC)c1OC do in these assays?
LASV entry inh: 3.66µM*; HCV inhibitor: inconclusive; MARV entry inh: inconclusive; Giardia FBPA inh: 2.6%; HCMV antiviral: -88.8*; HCV confirm: 1.77µM*; HCV cytotox: -93.7%

How did CNc1ccc(Br)cc(C(=O)/C=C/c2cc(OC)ccc2OC)c1=O do in these assays?
LASV entry inh: inconclusive; HCV inhibitor: 5.01µM*; MARV entry inh: inconclusive; Giardia FBPA inh: inconclusive; HCMV antiviral: -101.9*; FMDV inh: 20µM*; HCV confirm: inconclusive; HCV cytotox: -27.4%

Results for C[C@H]1[C@H](C)CC[C@]2(C(=O)O)CC[C@]3(C)C(=CCC4[C@@]5(C)C[C@@H](O)[C@H](O)[C@@](C)(CO)[C@@H]5CC[C@]43C)[C@H]12 (some centres undefined) ?
Giardia FBPA inh: 20.4%

What do the screens show for `Cc1ccc(-n2c(SCC(=O)Nc3ccc(N4CCOCC4)cc3)nc3ccccc3c2=O)cc1`?
LASV entry inh: -8.4%; HCV inhibitor: inconclusive; MARV entry inh: inconclusive; Giardia FBPA inh: -1.9%; HCMV antiviral: inconclusive; FMDV inh: 2.4%; HCV confirm: inconclusive; HCV cytotox: 15.0%

Results for C/C(=N\NC(N)=S)C1=CCC2C3CC[C@H]4CC(O)CC[C@]4(C)C3CC[C@]12C (some centres undefined) ?
HCV inhibitor: inconclusive; Giardia FBPA inh: 1.0%; HCMV antiviral: -38.0; FMDV inh: inconclusive; HCV confirm: 7.91µM*; HCV cytotox: 0.0%

Screening data: PubChem BioAssay, National Center for Advancing Translational Sciences (NCATS)
